Measurements from the emibetuzumab library of Makowski et al. (2022).
The list shows a part of the results. The hit rate among all sequences tested is not known here.

B1: VH:VL chains; a variant is named by its letters at X, in order (parent)
chain 1: QVQLVQSGAEVKKPGASVKVSCKASGYTFTDYXMHWVRQAPGQGLEWMGXVNPNXXXTTYNQKFEGRVTMTTDTSTSTAYMELRSLRSDDTAVYYCARXNXLDXWGQGTTVTVSS
chain 2: DIQMTQSPSSLSASVGDRVTITCSVSSSVSSIYLHWYQQKPGKAPKLLIYSTSNLASGVPSRFSGSGSGTDFTLTISSLQPEDFATYYCQVYSGYPLTFGGGTKVEIK

Variants of: B1
Experiment: yeast display scFab, FACS + sequencing
Conditions: with MET
Procedure, shortened: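 Antigen binding was called positive for sequences present in both antigen-positive samples and negative for those present only in the input. These calls came from deep sequencing, in two replicates, of round-3 sorted and input populations from a heavy-chain CDR mutant scFab yeast surface library. The library was first enriched twice magnetically on HGFR-Fc-coated Protein A beads and then by FACS, gating the top 50% antigen-positive cells after 3 h labelling at room temperature with 1 nM HGFR-Fc plus anti-Myc in PBSB with 1% milk.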

| Variant | antigen binding call |
| --- | --- |
| DATGNVWS | no binding |
| YATTSFSF | no binding |
| SKRKSSSD | no binding |
| SKTRGAWD | binds |
| SKERGDVD | no binding |
| SKAKGSSD | binds |
| FKAKGAWD | binds |
| FGTKGAWD | no binding |
| SKTKSDVD | no binding |
| FGEEDFSS chain 1 W105R | no binding |
| VGGTSDVV | no binding |
| VEEEGSGV | no binding |
| DRTGDDVY | no binding |
| VRAGDDVD | no binding |
| VTGTSSLD | no binding |
| VEETSSLD | no binding |
| VRGKDSLD | binds |
| VTGEDSLD | no binding |
| VRTKAVAY | no binding |
| VEAGDSLD | no binding |
| VRAGSSLD | binds |
| VRTGDSAY | binds |
| VRAGDSLD | binds |

| Variant | antigen binding call |
| --- | --- |
| VTTKSYLV | no binding |
| DAARGDGV | no binding |
| VRAGSSWD | binds |
| VKTGGSLD | no binding |
| VAGTGSLD | no binding |
| VRTGDDGV | no binding |
| VRTGDSLD | binds |
| VRKGGSLD | binds |
| AETKGFAV | no binding |
| VKGASDVA | no binding |
| YRGRASGA | binds |
| YTGTSSGA | no binding |
| YEGGTSGA | no binding |
| YRGGASGA | binds |
| YRAAGSGA | binds |
| YRAGAAVA | binds |
| VRAGADVA | no binding |
| YGGRAAGA | no binding |
| VEEEGDAV | no binding |
| YRGANSGA | no binding |
| YRARSSGA | binds |
| SREAASLA | no binding |
| YRAGASLA | binds |

| Variant | antigen binding call |
| --- | --- |
| YRAGSSGA | binds |
| DRAGDSGA | no binding |
| DRAGDAGA | no binding |
| YRARSAGA | binds |
| DEGGDAGD | no binding |
| VAEKGDAA | no binding |
| VEKGGDWD | no binding |
| FKGEGDVY | no binding |
| VKTGGDVA | no binding |
| YRAGASGA | binds |
| DAKEGAAA | no binding |
| YRKEAAAA | binds |
| YRKEGAAA | binds |
| YRKGSAAA | binds |
| VAEAAVGD | no binding |
| AETKGDWV | no binding |
| VEGTSAVY | no binding |
| VKKEDDVV | no binding |
| VREGAAAV | no binding |
| VAGGGAAV | no binding |
| VRAGGAWV | binds |
| VRGGGAWV | binds |
| VRGGGAAV | binds |

| Variant | antigen binding call |
| --- | --- |
| VRAGGDWV | no binding |
| VEGGGFAY | no binding |
| VRGGGAAY | binds |
| VRGAGAWV | no binding |
| VRGTGAVY | no binding |
| DTTGSAVV | no binding |
| FTGTSDLY | no binding |
| FRGRGAWS | binds |
| FRGRDFGS | no binding |
| FEATASWS | no binding |
| FRGRDSWS | binds |
| FRGRGSWS | binds |
| FRGRGSVS | binds |
| FRGRDYGS | no binding |
| AGGGNDGA | no binding |
| VTGGDDWY | no binding |
| AARADAVV | no binding |
| FRGRGAAS | binds |
| FRGRGDLS | no binding |
| FRGRGFLS | no binding |
| FRGRGALS | binds |
| FRGRGAGS | binds |
| FRGRGSLS | binds |

| Variant | antigen binding call |
| --- | --- |
| SGKKSSGV | no binding |
| VEGTSAVF | no binding |
| FRGRASLS | binds |
| DRERGDGY | no binding |
| YRRRGVGY | binds |
| YAAKSDGY | no binding |
| YRRRGDGY | binds |
| YRRRGFGY | binds |
| YRRRGAGY | binds |
| FAAAGFVA | no binding |
| VKREAVGV | no binding |
| YRRRGFGS | binds |
| YRRRGSGY | binds |
| VRTRGALS | binds |
| SRTRGFGS | no binding |
| YRTGAALS | binds |
| YAREAALS | no binding |
| DREEGAGS | no binding |
| YRTRGALS | binds |
| VREGDYLS | no binding |
| DAEESDGA | no binding |
| DGTKSYGV | no binding |
| VTGGDDWV | no binding |

| Variant | antigen binding call |
| --- | --- |
| FAEGAAAV | no binding |
| FKTKSDAV | no binding |
| DKTGDAAV | no binding |
| FKTGGAAV | binds |
| FKTESAAV | binds |
| YTTGGAAV | no binding |
| AKTKSDVA | no binding |
| DATGGDVY | no binding |
| VAEKGDWY | no binding |
| FGKEDSVD | no binding |
| FATTDSVD | no binding |
| FRTGDSVD | binds |
| FRTGDSWD | binds |
| YARADDVA | no binding |
| VKAGDSSS | binds |
| YRAKGSSS | binds |
| YRRKGSSS | binds |
| FGAKGSSS | no binding |
| VEAGDSSS | no binding |
| YRAGDSSS | binds |
| VKAGDAWS | no binding |
